Assay results from PubChem BioAssay (NCATS).
Records with an inconclusive call do not appear. Active and inactive are the calls of the source. The call rests on the fitted dose curve; in most records, active means well fitted inhibition curve with a large enough effect; inconclusive means small, poorly fitted or top-dose-only effect; inactive means no such curve, though single readings can be large or run the other way.
Potency means the concentration at half of the fitted maximal effect.

Assay: qHTS Screen of the MIPE 4.0 Collection Against Ewings Sarcoma (EW8) (AID 1259255); further: nearly all actives have a fitted effect of over 35% in size
Conditions: EW8 Ewing sarcoma viability, CellTiter-Glo, 48 h; series mostly up to 45.8 µM
Excerpt: There is a large unmet medical need for treatments for Ewing sarcoma, a pediatric sarcoma. We sought to identify compounds that inhibited Ewing sarcoma cells in vitro with the goal to then test promising drugs in two drug combinations in vitro to look for synergistic drug combinations. Promising combinations would then proceed to additional validation, including in vivo testing.
Using the NCATS developed oncology compound library called the Mechanism of Interrogation Plate (MIPE), four Ewing sarcoma cell lines were evaluated (TC32, TC71, RDES, EW8). Compounds, in a 12-point titration series, were incubated with cells for 48 hours and the read out was cell viability (CellTiter-Glo from Promega). These initial experiments were used to select appropriate concentrations of each single agent for subsequent two-drug matrix combinations such that the concentrations in the matrices would span both activity and non-activity.
Cells, in the log phase of growth, were seeded in 5 uL of RPMI plus 5% FBS, […] L-glutamine, 100 U/ml penicillin and 100 ug/ml streptomycin into 1536-well solid-bottom white tissue culture treated Greiner Bio One Plates (789173-F) using a MultiDrop Combi (Thermofisher Scientific) dispenser and a small sterile cassette. One column was media alone to be used as a :"no cells" control. The plates were then covered with sterilized stainless steel gasketed lids from Kalypsys. After allowing cells to attach for 4 hours, 23 nL of test compound or control (negative control DMSO and positive control 9.2 uM Bortezomib-final) were added from a 1536-well polypropylene compound source plate to each well using a 1536 head pin tool from Kalypsys. Cells were then incubated for 48 hours at 37C, 95% relative humidity and 5% CO2. After 48 hours, plates were removed from the incubator and 3 uL of CellTiter-Glo (Promega) was added using an Aurora Flying Reagent Dispenser Bioraptor. Plates were incubated at room temperature for 10 minutes prior to reading the luminescence on the Viewlux (PerkinElmer). The relative luciferase units are used to calculate the percent activity using the activity of DMSO in the cells and no cells columns for normalization of no inhibition and full inhibition respectively.
With `COc1cc2c(cc1Cc1cccc(Cl)c1F)c(=O)c(C(=O)O)cn2[C@H](CO)C(C)C` the Potency was 23.5 µM (active).
With `CN1CC(=O)NC1=NC(=O)Nc1cccc(Cl)c1` the Potency was “inactive”.
In the case of `O=c1[nH]c(=O)n([C@H]2C[C@@H](O)[C@@H](CO)O2)cc1C(F)(F)F`, the Potency is reported as 3.32 µM (active).
With `O=C(O)C1=CC(O)C(O)[C@H](O)C1` (stereo not given in full) the Potency was “inactive”.
In the case of `Nc1ccc(-c2ccc3ncc4ccc(=O)n(-c5cccc(C(F)(F)F)c5)c4c3c2)cn1`, the Potency is reported as 0.0066 µM (active).
In the case of `COc1cc2ncn(-c3cc(OCc4ccccc4S(C)(=O)=O)c(C#N)s3)c2cc1OC`, the Potency is reported as “inactive”.
With `N=C1SC(=Cc2ccc(-c3ccc4c(c3)C(=O)NC4=O)o2)C(=O)N1c1ccc(Br)cc1` the Potency was “inactive”.
For `CN(C)CCN(C)C(=O)c1ccc(NC(=O)Nc2ccc(-c3nc(N4CCOCC4)c4ccn(CC(F)(F)F)c4n3)cc2)cc1`, the Potency was 0.0209 µM (active).
With `CNC1CCC(N(Cc2cccc(-c3ccncc3)c2)C(=O)c2sc3ccccc3c2Cl)CC1` (stereo not given) the Potency was 23.5 µM (active).
For `CC(NCCc1ccc(O)cc1)C(O)c1ccc(O)cc1` (stereo not given), the Potency was “inactive”.
With `C[C@@H]1CCO[C@H]2Cn3cc(C(=O)NCc4ccc(F)cc4F)c(=O)c(O)c3C(=O)N12` the Potency was 20.9 µM (active).
With `O=C1C(c2c(O)[nH]c3ccccc23)=Nc2ccccc21` the Potency was 26.4 µM (active).
For `Cc1cnc(-c2cc(N3CCN(C(=O)CCS(C)(=O)=O)CC3)ncc2Cl)c(C)c1`, the Potency was “inactive”.
With `Nc1ncnc2c1ncn2[C@@H]1O[C@H](CO)[C@@H](O)[C@@H]1O` the Potency was 5.26 µM (active).
In the case of `Oc1cc(O)cc(C=Cc2ccc(O)c(O)c2)c1`, the Potency is reported as 18.7 µM (active).
For `CC[C@H](C)C(=O)O[C@H]1C[C@H](O)C=C2C=C[C@H](C)[C@H](CC[C@@H](O)C[C@@H](O)CC(=O)O)[C@H]21`, the Potency was “inactive”.
For `CC[C@H](NC(=O)[C@H](C)NC)C(=O)N1C[C@@H](O)C[C@H]1Cc1c(-c2[nH]c3cc(F)ccc3c2C[C@H]2C[C@H](O)CN2C(=O)[C@H](CC)NC(=O)[C@H](C)NC)[nH]c2cc(F)ccc12`, the Potency was “inactive”.
For `C[C@@H]1O[C@@H](O[C@H]2CC[C@@]3(C)[C@H](CC[C@@H]4[C@H]3C[C@@H](O)[C@]3(C)[C@@H](C5=CC(=O)OC5)CC[C@]43O)C2)C[C@H](O)[C@@H]1O[C@H]1C[C@H](O)[C@H](O[C@H]2C[C@H](O)[C@@H](O)[C@@H](C)O2)[C@H](C)O1` (stereo in doubt), the Potency was 0.215 µM (active).
For `C[C@@H]1[C@H](C)CC[C@]2(C(=O)O)CC[C@]3(C)C(=CC[C@@H]4[C@@]5(C)CC[C@H](O)C(C)(C)[C@H]5CC[C@]43C)[C@@H]12`, the Potency was 5.4 µM (active).
With `CCCCC(C=O)NC(=O)C(CC(C)C)NC(=O)OCc1ccccc1` (stereo not given) the Potency was 11.8 µM (active).
For `O=C1CCCC(=O)C1C(=O)c1ccc(C(F)(F)F)cc1[N+](=O)[O-]`, the Potency was “inactive”.
In the case of `COC(=O)[C@H](c1ccccc1Cl)N1CCc2sccc2C1`, the Potency is reported as “inactive”.
In the case of `OC[C@H]1O[C@@H](O[C@H]2[C@@H](O)[C@@](O)(CO)O[C@@H]2CO)[C@H](O)[C@@H](O)[C@@H]1O`, the Potency is reported as “inactive”.
With `COc1c(C)c2c(c(O)c1CC=C(C)CCC(=O)OCCN1CCOCC1)C(=O)OC2` the Potency was 1.05 µM (active).
With `CCCCC(F)(F)[C@@]1(O)CC[C@H]2[C@H](CC(=O)[C@@H]2CCCCCCC(=O)O)O1` the Potency was 3.32 µM (active).
For `COc1cc(CNC(=O)CCCCC=CC(C)C)ccc1O`, the Potency was 6.62 µM (active).
For `CNC(=O)c1cc(Oc2ccc(NC(=O)Nc3ccc(Cl)c(C(F)(F)F)c3)c(F)c2)ccn1`, the Potency was 20.9 µM (active).
For `O=C(O)CCNc1cc(N2CCc3ccccc3CC2)nc(-c2ccccn2)n1`, the Potency was “inactive”.
With `CN1CCc2c(n(Cc3ccc(C(=O)NO)cc3)c3ccccc23)C1` the Potency was 16.6 µM (active).
With `N#CC1(c2cccc(C(=O)Nc3cc(Oc4ccc5nc(NC(=O)C6CC6)sc5n4)ccc3F)c2Cl)CC1` the Potency was 20.9 µM (active).
In the case of `CN(C)CCCNC(=O)c1ccc(-c2cc(O)c3ncccc3c2)cc1`, the Potency is reported as 14.8 µM (active).
For `CN(C(Cc1ccc(OS(=O)(=O)c2cccc3cnccc23)cc1)C(=O)N1CCN(c2ccccc2)CC1)S(=O)(=O)c1cccc2cnccc12` (stereo not given), the Potency was 14.8 µM (active).
For `NC(=O)c1noc([C@H](CCCC2CCCCC2)CC(=O)NO)n1`, the Potency was 18.7 µM (active).
For `Cc1cn([C@@H]2C[C@@H](O)[C@H](CO)O2)c(=O)[nH]c1=O`, the Potency was “inactive”.
With `O=C1C(CCC(O)c2ccc(F)cc2)C(c2ccc(O)cc2)N1c1ccc(F)cc1` (stereo not given) the Potency was “inactive”.
For `Cc1ccccc1-n1c(Cn2nc(-c3cccc(O)c3)c3c(N)ncnc32)nc2cccc(C)c2c1=O`, the Potency was 16.6 µM (active).
In the case of `CN1N=C(N)c2cn([C@@H]3O[C@H](COP(=O)(O)O)[C@@H](O)[C@@H]3O)c3ncnc1c23`, the Potency is reported as 13.2 µM (active).
In the case of `C[C@@H]1[C@H](O)[C@@H](C)C=CC=CC=CC=CC=CC=CC=C[C@H](O[C@@H]2O[C@H](C)[C@H](O)[C@H](N)[C@@H]2O)C[C@@H]2O[C@](O)(C[C@@H](O)C[C@@H](O)[C@H](O)CC[C@@H](O)C[C@@H](O)CC(=O)O[C@H]1C)C[C@H](O)[C@@H]2C(=O)O`, the Potency is reported as 1.18 µM (active).
With `CC(C)C[C@H](NC(=O)c1cc2ccccc2s1)C(=O)N1CCN(C(=O)[C@H](CO)NS(=O)(=O)c2ccc(Cl)cc2Cl)CC1` the Potency was 20.9 µM (active).
For `Cc1cnc(Nc2cccc(CN3CCOCC3)c2)nc1Nc1cccc(S(=O)(=O)NC(C)(C)C)c1`, the Potency was 2.64 µM (active).
